The record followed here is PubChem BioAssay (NCI).

Holding throughout (test): NCI-60 one-dose screen, 48 h (100 = growth as untreated, 0 = no growth, -100 = all killed)
Assay [1] concerns SR leukemia. The note with it: 10 µM unless noted.
Assay [2] concerns RPMI-8226 leukemia. The note with it: 10 µM unless noted.
The subject of assay [3] is OVCAR-8 ovarian. The note with it: 10 µM unless noted.
Assay [4] deals with OVCAR-5 ovarian. The settings on record: 10 µM unless noted.
Assay [5] has as its system OVCAR-4 ovarian. The settings on record: 10 µM unless noted.
Assay [6] relates to SK-OV-3 ovarian. The note with it: 10 µM unless noted.
Assay [7] concerns IGROV1 ovarian. The settings on record: 10 µM unless noted.
Assay [8] concerns OVCAR-3 ovarian. The note with it: 10 µM unless noted.
The test system of assay [9] is NCI/ADR-RES ovarian. The settings on record: 10 µM unless noted.
The subject of assay [10] is T-47D breast. The note with it: 10 µM unless noted.
For assay [11], the system named is BT-549 breast. The settings on record: 10 µM unless noted.
Assay [12] has as its system MDA-MB-435 melanoma. The note with it: 10 µM unless noted.
In assay [13] the test system is SW-620 colon. The settings on record: 10 µM unless noted.
Assay [14] concerns MCF7 breast. The settings on record: 10 µM unless noted.
Assay [15] concerns HCT-116 colon. The note with it: 10 µM unless noted.
Assay [16] deals with HCC-2998 colon. The settings on record: 10 µM unless noted.
Assay [17] concerns KM12 colon. The note with it: 10 µM unless noted.
In assay [18] the test system is HS 578T breast. The settings on record: 10 µM.

Compounds without any hit were thinned out: in the full panel of roughly 83,000, 20% have a hit.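 Cell lines were cultured in 96-well plates, exposed to a single compound concentration, and assessed for percent growth 48 hours later.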 A number with no mark means an inactive call. Active and inactive are the calls of the source. Rule for the calls: active = growth percent below 10; inactive = the rest.

`NC(N)=N/N=C\c1ccc(OCc2ccccc2)cc1`: the growth in assay [1] was 75.4%; in assay [2] it was 83.4%; in assay [3], 89.1%; in [4], 82.8%; in assay [5], 56.8%; in assay [6] it was 77.1%. Also, the growth in [7] was 77.7%; in [8] it was 74.4%; in [9], 80%; in [10] it was 35.7%; in assay [11], 89.3%; in assay [12], 9.55% (active). Moreover, the growth in assay [13] is 73.9%; in [14], 17.3%; in assay [15], 61%; in assay [16], 82.3%; in assay [17], 58.8%.

Regarding `Oc1c(C(c2ccc(F)cc2)N2CCCCC2)ccc2cncnc12` (centres undefined), the growth was 15.7% in assay [1]; 22.1% in assay [2]; 8.68% (active) in assay [3]; 22.3% in assay [4]; 5.59% (active) in [5]; -14.9% (active) in [6]. The growth in [7] was 9.64% (active); in assay [8], 11.1%; in assay [18], 13%; in assay [11], 25.8%; in assay [12], 14.1%; in [13], 18.1%. For the same molecule, the growth in assay [14] was 6.3% (active); in [15] it was 11.1%; in assay [16], 32.3%; in [17] it was 16.2%.

Consider `Nc1n[nH]c2ccc([C@@H]3Nc4c(F)cc5[nH]ncc5c4[C@H]4C5CCC(C5)[C@@H]34)cc12` (some centres undefined), for which the growth in [1] is 42.8%; in [2], 21.3%; in assay [3], 22%; in [4] it was 30.8%; in [5], 29.4%; in [6], 39.1%. Further, the growth is 20.9% in assay [7]; -16.7% (active) in assay [8]; 20.9% in [18]; 27% in [11]; -11.5% (active) in assay [12]; 21.8% in [13]. For the same molecule, the growth is 18.5% in [14], 7.44% (active) in [15], 28.1% in [16] and 10.4% in [17].

Turning to `Fc1cnccc1-c1nc2ccc3[nH]ncc3c2c2c1CCCC2`, the growth is 34.1% in assay [1]; 37.6% in assay [2]; 30.2% in assay [3]; 45.2% in [4]; 48.9% in assay [5]; -21.2% (active) in [6]. In addition, the growth in assay [7] was 12.1%; in assay [8], 30.4%; in assay [18], 10.8%; in assay [11] it was 16.1%; in assay [12], 10.4%; in assay [13], 14.6%. For the same molecule, the growth in assay [14] is 34.7%; in assay [15], 7.21% (active); in assay [16], 37.5%; in assay [17], 18.4%.

As for `CNC(=O)c1cc(Oc2ccc(NC(=O)c3nc(S(C)(=O)=O)n(C)c3-c3ccc(F)cc3)cc2)ccn1`, the growth in assay [1] is 60.2%; in assay [2], 55.6%; in assay [3], 75.8%; in assay [4], 104%; in assay [5], 67.1%; in assay [6] it was 58.9%. In addition, the growth in assay [7] is 54.3%; in [8], 69.6%; in assay [18], 76.9%; in assay [10], 61.5%; in [11], 80.6%; in assay [12], 79.4%. For the same molecule, the growth in [13] is 72.1%; in [15], 64.2%; in assay [16], 93.8%; in [17] it was 21.9%.

Turning to `N=c1n(Cc2ccccc2)c(N)cc(=O)n1Cc1ccccc1`, the growth is 1.6% (active) in assay [1]; 42.6% in [2]; 20% in [3]; 68.8% in assay [4]; 34.1% in assay [5]; 21.4% in [6]. The growth in [7] is 37.9%; in assay [8] it was 0.156% (active); in assay [18] it was -1.73% (active); in assay [11] it was 3.02% (active); in [12], 37.2%; in [13] it was 20.7%. For the same molecule, the growth is 8.12% (active) in [15], 67.4% in [16] and 39.2% in assay [17].

`CCCCCCCCCCCCCCC(C(=O)OCC)C(=O)OCC`: the growth in assay [1] is 116%; in assay [2], 104%; in assay [3] it was 103%; in assay [4] it was 103%; in assay [5], 109%; in assay [6], 112%. In addition, the growth was 103% in assay [7]; 110% in assay [8]; 104% in [9]; 101% in assay [10]; 104% in assay [11]; 96.1% in assay [12]. The growth in [13] was 107%; in assay [14] it was 98.5%; in [15], 109%.

Regarding `CN(C)c1ccc(/C=C(\C#N)c2nc3ccccc3n2C)cc1`, the growth is 29.2% in assay [1]; 15.8% in assay [2]; 40.3% in assay [3]; 64.3% in assay [4]; 55.2% in assay [5]; 34.8% in assay [6]. The growth was 32.3% in assay [7]; -8.87% (active) in assay [8]; 27.6% in assay [9]; 40.2% in assay [10]; 39.7% in assay [11]; -26.2% (active) in assay [12]. The growth in [14] is 17.9%; in [15] it was 33.2%; in [16], 61.3%; in assay [17] it was 26.2%.

`COc1cc(C2Nc3ccccc3S2)cc(CN2CCOCC2)c1O` (centres undefined): the growth is 49% in assay [1]; 81.1% in assay [2]; 88.9% in [3]; 122% in assay [4]; 87.5% in [5]; 83.3% in [6]. For the same molecule, the growth in [7] was 39%; in assay [8], 52%; in [18], 72.2%; in assay [10], 88.4%; in assay [11], 84.9%; in assay [12], 0.594% (active). Besides, the growth in assay [13] was 50.7%; in assay [14], 50.6%; in assay [15], 53.2%; in assay [17], 55.4%.

In the case of `CCC(=O)NC(O)C(Cl)(Cl)C(C)Cl` (centres undefined), the growth in assay [1] is 105%; in assay [2], 105%; in assay [3] it was 98.1%; in assay [4] it was 105%; in assay [5] it was 109%; in assay [6] it was 107%. Moreover, the growth is 99.6% in assay [7]; 105% in assay [8]; 96.3% in assay [9]; 85.4% in assay [10]; 96.8% in assay [12]; 105% in assay [13]. In addition, the growth in [14] was 90.3%; in assay [15], 103%; in assay [16] it was 101%; in [17], 103%.
